We go through six compounds from PubChem BioAssay (NCATS).

The test system of one assay is MKL-1. As to the kind of experiment: qHTS assay to identify novel small-molecules to repurpose for Merkel cell carcinoma treatment (AID 1296009). Further: nearly all actives have a fitted effect of over 60% in size. Conditions: MCC and control cell lines, CellTiter-Glo viability, 72 h; series mostly up to 46 µM. The essentials:
(§1)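 Cells exposed to NPC (8-point) and MIPE (11-point) compound dilutions for 72 hr at 37 degree celsius; viability read by CellTiter-Glo luminescence, normalized to no-cell and DMSO in-plate controls.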

Another assay deals with MKL-2. The assay is described as above. As to conditions: MCC and control cell lines, CellTiter-Glo viability, 72 h; series mostly up to 46 µM. The essentials: as §1
Another assay has as its system UISO. Described as above. As to conditions: MCC and control cell lines, CellTiter-Glo viability, 72 h; series mostly up to 46 µM. The essentials:
as §1
(In ATP-based viability assays light output follows the ATP content of the culture.)

Another assay relates to C33A. As to the kind of experiment: Primary qHTS to identify gynecologic anti-cancer compounds using libraries of approved drugs and bioactive compounds (AID 1345084). Further: nearly all actives have a fitted effect of over 55% in size. Further: potency means the concentration at half of the fitted maximal effect. As to conditions: Gynecologic cancer cell panel viability, ATPlite luminescence, 48 h; series mostly up to 57.5 µM. The essentials:
(§2)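 Cell viability after 48 h drug treatment, ATPlite luminescence readout; five doses.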
In general terms: In qHTS, concentration-response curves come from the screen itself.

The subject of another assay is CAOV3. Described as above. Conditions: Gynecologic cancer cell panel viability, ATPlite luminescence, 48 h; series mostly up to 57.5 µM. In a few lines:
as §2

Another assay concerns CASKI. The assay is described as above. As to conditions: Gynecologic cancer cell panel viability, ATPlite luminescence, 48 h; series mostly up to 57.5 µM. In a few lines:
as §2

The next assay relates to Es-2. Described as above. Conditions: Gynecologic cancer cell panel viability, ATPlite luminescence, 48 h; series mostly up to 57.5 µM. The essentials: as §2
Another assay has as its system HeLa. The assay is described as above. Conditions: Gynecologic cancer cell panel viability, ATPlite luminescence, 48 h; series mostly up to 57.5 µM. In a few lines:
as §2

A further assay has as its system Hek293T. The description is as above. Conditions: Gynecologic cancer cell panel viability, ATPlite luminescence, 48 h, control line for the selectivity index; series mostly up to 57.5 µM. The essentials:
as §2

In the next assay the test system is JEG-3. Described as above. As to conditions: Gynecologic cancer cell panel viability, ATPlite luminescence, 48 h; series mostly up to 57.5 µM. The essentials:
as §2

Another assay has as its system OV90. Described as above. Conditions: Gynecologic cancer cell panel viability, ATPlite luminescence, 48 h; series mostly up to 57.5 µM. The essentials: as §2
A further assay relates to PA-1. Described as above. Conditions: Gynecologic cancer cell panel viability, ATPlite luminescence, 48 h; series mostly up to 57.5 µM. In a few lines:
as §2

Another assay relates to SKOV3. The description is as above. Conditions: Gynecologic cancer cell panel viability, ATPlite luminescence, 48 h; series mostly up to 57.5 µM. In a few lines: as §2
The next assay concerns Tov-21-G. Described as above. Conditions: Gynecologic cancer cell panel viability, ATPlite luminescence, 48 h; series mostly up to 57.5 µM. In a few lines:
as §2

The test system of the next assay is Tov112D. The assay is described as above. As to conditions: Gynecologic cancer cell panel viability, ATPlite luminescence, 48 h; series mostly up to 57.5 µM. The essentials:
as §2

The nature of assay [1]: Drug repurposing screens with cells derived from glioblastoma tumor samples (AID 1345199). Further: nearly all actives have a fitted effect of over 40% in size. Further: potency means the concentration at half of the fitted maximal effect. Conditions: GBM patient neurospheres viability, ATP luminescence, 48 h. The essentials:
(§3)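 Four patient lines of CD133+ GBM neurospheres were screened at several concentrations; hits were retested in those lines plus three slower-growing GBM lines, using 48-hour treatment and ATP-based viability.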

A further assay deals with astro. The assay is described as above. As to conditions: viability, ATP luminescence, 48 h; series mostly up to 45.9 µM. In a few lines:
as §3

The test system of another assay is WaGa. Briefly: qHTS assay to identify novel small-molecules to repurpose for Merkel cell carcinoma treatment (AID 1296009). Further: nearly all actives have a fitted effect of over 60% in size. As to conditions: MCC and control cell lines, CellTiter-Glo viability, 72 h; series mostly up to 46 µM. In a few lines: as §1
[2] abbreviates: at 45.9 µM (top of the series), tumour line B.
Where [3] appears, read: at 45.9 µM (top of the series), tumour line D.
[4] abbreviates: at 46 µM (top of the series), tumour line A.
Setting [5] is: at 46.1 µM (top of the series), tumour line C.

Results filed as inconclusive are left out. Values without a mark were called inactive. The source made the active and inactive calls. The call rests on the fitted dose curve; in most records, active means well fitted curve in the direction sought with a large enough effect; inconclusive means small, poorly fitted or top-dose-only effect, or another doubt; inactive means no such curve, though single readings can be large; an effect the other way counts as inactive or inconclusive.
On the % scale 0 is the no-effect control and ±100 the full control effect.

On to `Nc1cccc2c1CN(C1CCC(=O)NC1=O)C2=O` (configuration not stated), for which the Potency result in the assay on MKL-1, with MKL-2, with UISO, with C33A, with CAOV3 and in the assay on CASKI was “inactive” in each case. The Potency entry with Es-2, in the assay on HeLa, with Hek293T, in the assay with JEG-3, with OV90 and with PA-1 was “inactive” in each case. In addition, the Potency result with SKOV3, with Tov-21-G, in the assay with Tov112D and in the assay on astro was “inactive” each time. The activity, negative = cell killing in [1] (setting [2]) was -18.6%; in assay [1] (setting [3]) it was -1.35%; in [1] (setting [4]), -28.8%; in assay [1] (setting [5]), -29.8%.

`CCC[C@@H]1C[C@@H](C(=O)N[C@@H]([C@H]2O[C@H](SC)[C@H](O)[C@@H](O)[C@H]2O)[C@@H](C)O)N(C)C1`: the Potency entry with MKL-1, in the assay on MKL-2, with UISO, with WaGa, with C33A and with CAOV3 was “inactive” in each case. The Potency result in the assay on CASKI, in the assay with Es-2, with HeLa, in the assay on Hek293T, with JEG-3 and with OV90 was “inactive” each time. The Potency result with PA-1, in the assay on Tov-21-G, with Tov112D and in the assay with astro was “inactive” in each case. For the same compound, the activity, negative = cell killing in assay [1] (setting [2]) is -4.01%; in assay [1] (setting [3]), 5.06%; in assay [1] (setting [4]), -2.05%; in assay [1] (setting [5]), 3.06%.

`Cc1ccc(Nc2nccc(N(C)c3ccc4c(C)n(C)nc4c3)n2)cc1S(N)(=O)=O`: the Potency entry with MKL-1, in the assay on MKL-2, with UISO, in the assay with WaGa, in the assay with C33A and in the assay on CAOV3 was “inactive” throughout. Further, the Potency result with CASKI, in the assay on Es-2, in the assay with Hek293T, in the assay with JEG-3, in the assay with PA-1 and in the assay with Tov112D was “inactive” in each case. The Potency in the assay on SKOV3 was 14.1 µM (active); in assay [1] (tumour line A), 2.51 µM (active); in [1] (tumour line D), 7.08 µM (active). Also, in assay [1] (setting [2]), the activity, negative = cell killing was -23.7%.

As to `Cc1nc2n(c(=O)c1CCN1CCC(c3noc4cc(F)ccc34)CC1)CCCC2`, the Potency entry in the assay on MKL-1, in the assay on MKL-2, with UISO, with WaGa, with CAOV3 and with CASKI was “inactive” each time. In addition, the Potency entry with Es-2, in the assay on HeLa, in the assay on Hek293T, in the assay on JEG-3, in the assay on OV90 and in the assay with PA-1 was “inactive” each time. Besides, the Potency entry in the assay with SKOV3, with Tov-21-G, in the assay with Tov112D and in the assay with astro was “inactive” in each case. Further, the activity, negative = cell killing in [1] (setting [2]) is -28.4%; in assay [1] (setting [5]), -9.67%. The Potency in [1] (tumour line A) was 3.55 µM (active); in assay [1] (tumour line D) it was 11.2 µM (active).

Consider `Nc1ncn([C@H]2C[C@H](O)[C@@H](CO)O2)c(=O)n1`, for which the Potency entry with MKL-1, in the assay with MKL-2, with UISO, in the assay on WaGa, with C33A and in the assay with CAOV3 was “inactive” throughout. Also, the Potency result in the assay with CASKI, with Es-2, in the assay with HeLa, with Hek293T, with JEG-3 and in the assay on OV90 was “inactive” in each case. The Potency result in the assay on SKOV3, with Tov-21-G and with astro was “inactive” throughout. Further, the activity, negative = cell killing was -23% in assay [1] (setting [2]), -5.51% in assay [1] (setting [3]), -24.9% in assay [1] (setting [4]) and -19.7% in assay [1] (setting [5]).

Consider `O=c1oc2cc(O)ccc2s1`, for which the Potency entry in the assay on MKL-1, with MKL-2, with UISO, in the assay with WaGa and in the assay on astro was “inactive” in each case. The activity, negative = cell killing in assay [1] (setting [2]) is -24%. Moreover, in [1] (tumour line C), the Potency was 23.1 µM (active).
